Among the data in PubChem BioAssay AID425 (Sanford-Burnham Center for Chemical Genomics, 2006) are inhibition values, retold here.

Molecules are shown by their SMILES. Hit rate of the full screen: of about 110,000 compounds, about 190 (0.17%) were called active. The list comes from a sample in which actives are over-represented; it also holds similar structures and randomly drawn compounds. Results with a measured potency or affinity are listed apart. Values without a mark were called inactive. Cut-off read from the data, not from the text of the source: active = inhibition above about 50%; inactive = the rest.

In the test the target is Dual specificity protein phosphatase 6 (Rattus norvegicus) (UniProt Q64346). In words: MKP-3 phosphatase inhibitors, primary screen, biochemical, rat enzyme, in vitro (AID 425).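 Note: plate controls were vehicle for no effect and reference inhibitor for full effect.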 Conditions: recombinant MKP-3 phosphatase activity, fluorescence; at 20 µM; hits give high values.
Sequence of Dual specificity protein phosphatase 6 (Rattus norvegicus) (Q64346 whole entry, looked up): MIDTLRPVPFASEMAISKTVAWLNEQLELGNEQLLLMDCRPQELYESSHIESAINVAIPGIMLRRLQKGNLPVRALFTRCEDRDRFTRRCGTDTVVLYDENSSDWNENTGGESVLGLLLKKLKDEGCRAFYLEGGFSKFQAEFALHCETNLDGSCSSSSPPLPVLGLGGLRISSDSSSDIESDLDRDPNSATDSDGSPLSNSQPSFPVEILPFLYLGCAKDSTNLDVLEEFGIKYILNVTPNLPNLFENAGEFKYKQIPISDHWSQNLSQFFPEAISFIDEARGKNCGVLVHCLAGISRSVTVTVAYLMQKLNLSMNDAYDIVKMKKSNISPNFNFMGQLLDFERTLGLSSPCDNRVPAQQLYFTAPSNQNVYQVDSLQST
`O=C1NC(=O)N(c2ccc(Br)cc2)C(=O)/C1=C/c1ccco1`: the inhibition (as a rule, the drop in the measured response relative to a control, in per cent) is 46.2%.
For `Cc1cccc(N=Cc2ccc([N+](=O)[O-])s2)c1` the value was 49.9%; for `COc1cccc(C2/C(=C(\O)c3c(C)nc4c(C)cccn34)C(=O)C(=O)N2CCCN(C)C)c1` (centres undefined), -2.7%; for `CCN(CC)c1ccc(/C=N/NC(=O)Cn2nnc(-c3ccccc3)n2)c(O)c1`, 0.8%.
For `Cc1ccc(-c2nnn(CC(=O)N(Cc3ccccc3)C(C(=O)NC3CCCC3)c3ccncc3)n2)o1` (centres undefined) the value was -0.8%; for `Cc1ccc(C)n1-c1ccc(OCC(=O)O)cc1`, 25.7%; for `CC1=CC(=O)C=C/C1=N/OC1=C(O/N=C2/C=CC(=O)C=C2C)C(=O)c2ccccc2C1=O`, 66% (active).
In the case of `CC(C)CCNC(=O)Cn1cc2c(n1)CCCCC2`, the inhibition was -5.2%.
As for `Cc1cccc(C=Nc2ccccc2O)c1O`, the inhibition is -0.6%.
In the case of `O=C(Nc1cccc2c1CCCC2)c1ccco1`, the inhibition is -7%.
Take `O=c1c2ccc(Br)c3cccc(c32)c2nc3cccc4cccc(c43)n12`: the inhibition was 2.3%.
For `COC(=O)c1c(NC(=O)c2cncc(Br)c2)sc2c1CCC2` the value was -14%.
The result for `O=C(NCC1CCCO1)c1cnn2c1NC(c1ccco1)CC2C(F)(F)F` (centres undefined) reads -1.8%.
For `COc1ccc(-n2c(O)c(/C=C3\C=CC=N3)c(=O)[nH]c2=O)cc1` the value was 2.1%; for `CC(C)(C)C(=O)/C=C(\N)c1ccccn1`, -3.7%; for `CCC1=NN2C(=N)/C(=C/c3ccc(OC)c(OC)c3)C(=O)N=C2S1`, -3.5%.
With `O=c1/c(=C/c2ccc(-c3ccccc3[N+](=O)[O-])o2)sc2nc3cc(Br)cnc3n12`, the inhibition is 0.3%.
The result for `Cc1ccc(C)n1-c1ccc(O)c(C(=O)O)c1` reads 100% (active); that for `CCOCCOC(=O)C1=C(C)N(C)C(=O)NC1c1cc(Cl)c(O)c(OCC)c1` (centres undefined), -5.1%; that for `COc1cccc(N2C(=O)C(=Cc3ccc(OC)cc3OC)C(=O)NC2=S)c1`, 2.6%.
On to `Cc1cccc(C)c1NC(=O)c1ccc2c(c1)OCCO2`, for which the inhibition is 2.1%.
The result for `O=C(Nc1cccc(NC(=O)c2cccnc2)c1)c1cccnc1` reads 5.6%; that for `COc1ccc(S(=O)(=O)Nc2cc(C)c(O)c(S(=O)(=O)c3ccccc3)c2)cc1`, -2.6%; that for `CC(=O)Nc1ccc(S(=O)(=O)NN2C(=O)c3ccccc3C2=O)cc1`, 2.6%.
The result for `O=c1/c(=C\c2ccc(-c3cccc(Br)c3)o2)sc2nc3ccccc3n12` reads 1.3%.
The result for `CC(C)Cc1cc(C(=O)NCCN2CCOCC2)no1` reads -10.2%; that for `O=C1C=C/C(=N\S(=O)(=O)c2ccc(Cl)c([N+](=O)[O-])c2)c2ccccc21`, 57.6% (active).
Turning to `CCCCOC(=O)c1ccc(NC(=O)c2cncc(Br)c2)cc1`, the inhibition is 2.8%.
Turning to `c1ccc(-c2noc(C34CC5CC(CC(C5)C3)C4)n2)nc1`, the inhibition was -5.1%.
`COC(=O)c1c2nc3ccccc3sc-2cc(=O)c1N`: the inhibition was 122% (active).
With `O=[N+]([O-])c1ccc(C=Nc2ccc(Br)c(Cl)c2)s1`, the inhibition is -1.9%.
For `CCCC(C)NS(=O)(=O)c1ccc(C)cc1` (centres undefined) the value was -0.1%; for `Cc1ccccc1S(=O)(=O)N=C1C=CC(=O)C(Cl)=C1`, 3.1%; for `CSc1nc(N2CCN(CCO)CC2)c2sc3nc(-c4ccco4)c4c(c3c2n1)CCC4`, 0.5%.
For `COc1cc(/C=N/NC(=O)Cc2nnc(N)s2)ccc1OCc1ccc(Cl)cc1Cl`, the inhibition was 0.3%.
The result for `CCOC(=O)C1=C(C)N=c2s/c(=C\c3ccc(OCC(=O)O)cc3)c(=O)n2C1c1ccccc1` (centres undefined) reads 2.5%; that for `CCC(=O)Nc1c(C#N)c2nc3ccccc3nc2n1-c1ccc(C)cc1`, 1.4%.
The result for `CC(=O)Nc1ccc(N=Cc2ccc([N+](=O)[O-])s2)cc1` reads 1.2%.
For `CCOc1cccc(=O)c2c(C)oc(C)c12` the value was 1.6%; for `Cc1nc2c3ccccc3n(CC#N)c(=O)n2n1`, -2.1%; for `Cc1cccc(N2C(=O)/C(=C/c3ccccc3[N+](=O)[O-])SC2=S)c1`, 120% (active).
`COc1ccccc1C=C1C(=O)NC(=S)N(c2ccccc2F)C1=O`: the inhibition was 3%.
The result for `O=C(Nc1ccc(Nc2ccccc2)cc1)c1cccc(F)c1` reads -0.3%.
For `CCOC(=O)c1sc2ncn(C(CC)C(=O)OC)c(=O)c2c1C` (centres undefined) the value was -9.8%; for `O=C1c2ccccc2C(=O)c2c1c(-c1ccccc1)nn2-c1ccccc1`, 1.2%; for `O=C1c2ccccc2-c2onc3ccc(Sc4ccccc4)c1c23`, 7.7%.
The result for `Cc1nn(-c2ccccc2)c(C)c1Sc1ccc(Br)cc1` reads 0.2%.
Turning to `Cc1c(-c2cccc(Cl)c2)nc2ccccc2c1C(=O)O`, the inhibition was 1.1%.
The result for `O=C(NCCCn1ccnc1)c1cnn2c(C(F)(F)F)cc(-c3ccc(Br)cc3)nc12` reads 2.4%; that for `COc1ccc(OC)c(N2C(=O)NC(=O)C(=Cc3ccc(C)o3)C2=O)c1`, 3.8%; that for `COc1cc2c(C#N)c(N3CCCCC3)nc(N)c2c(N)n1`, 8%.
For `COC(=O)c1ccc(-c2ccc(/C=N\Nc3ccc([N+](=O)[O-])cn3)o2)cc1` the value was 5.2%; for `COc1cccc(C(=O)Nc2ccc(OC(F)(F)F)cc2)c1`, 3.1%.
For `O=C1c2ccccc2C(=O)N1/N=C/c1ccc(Cl)c([N+](=O)[O-])c1`, the inhibition was -2.1%.
For `Cc1ccc(-c2ccccc2)n1-c1ccc(Cl)c(C(=O)O)c1` the value was 4.5%.
The result for `CC(=O)N1CCC(C(=O)Nc2ccccc2)(N(Cc2ccccc2)C(=O)c2cccnc2)CC1` reads -4.2%; that for `O=C1C=CC(=NS(=O)(=O)c2ccccc2)c2ccccc21`, 68.4% (active); that for `O=C1C=C/C(=N\S(=O)(=O)c2cccc([N+](=O)[O-])c2)c2ccccc21`, 78.3% (active).
For `O=C1NC(=S)N/C1=C/c1cc2c(cc1[N+](=O)[O-])OCO2` the value was 64.9% (active); for `CC(Cc1ccccc1)N=C(N)/C(C#N)=C\c1[nH]c2ccccc2c1O` (centres undefined), 69.4% (active); for `O=C(/C=C/c1ccc2c(c1)OCO2)NC1CC2CCC1C2` (centres undefined), 3.3%.
Regarding `Brc1ccc(/C=N/n2c(-c3ccccc3)nnc2-c2ccccc2)cc1`, the inhibition was -2.7%.
For `O=[N+]([O-])c1ccc(C(O)CN2CCN(C/C=C/c3ccccc3)CC2)cc1` (centres undefined) the value was 3.6%.
For `O=C(O)c1ccc(N=Cc2ccc([N+](=O)[O-])s2)cc1` the value was 83.1% (active).
